Assay outcomes deposited in PubChem BioAssay by The Scripps Research Institute Molecular Screening Center.
pPAFAH inh: pPAFAH (human) enzyme inhibition | actives 1.5% (n = 330,000) | inhibition, % at 3.39 µM | Q13093 | AID 463082 | recombinant pPAFAH, FP-rhodamine probe fluorescence polarization;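 active = inhibition above the mean inhibition across the screen plus 3 SD, cut at about 25% in these data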;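 also: inhibitors block binding of the rhodamine activity-based probe so polarization drops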
Target sequence (Q13093 whole entry, looked up): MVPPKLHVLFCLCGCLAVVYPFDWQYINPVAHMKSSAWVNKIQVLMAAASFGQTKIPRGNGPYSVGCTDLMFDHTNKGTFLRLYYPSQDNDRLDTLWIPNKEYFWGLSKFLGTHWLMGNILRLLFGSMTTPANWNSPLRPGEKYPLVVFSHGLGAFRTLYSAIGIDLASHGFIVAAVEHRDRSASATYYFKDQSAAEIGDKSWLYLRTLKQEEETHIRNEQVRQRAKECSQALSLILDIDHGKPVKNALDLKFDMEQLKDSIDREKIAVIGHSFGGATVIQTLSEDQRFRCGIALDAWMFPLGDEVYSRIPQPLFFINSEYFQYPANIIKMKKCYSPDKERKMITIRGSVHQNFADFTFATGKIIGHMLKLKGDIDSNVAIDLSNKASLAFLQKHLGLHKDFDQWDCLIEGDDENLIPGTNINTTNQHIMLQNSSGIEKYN
PKA-R1A act: activates the PKA-R1A holoenzyme complex; P00514+P68181; PKA-R1A dissociation, Cy5-IP20 fluorescence polarization; scaled: DMSO 0%, 113 µM cGMP 100%; activation, % at 11.4 µM; actives 0.083% (n = 340,000); AID 504707;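 active = percent activation above the mean of all tested compounds plus 3 SD, cut at about 19% in these data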;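 also: higher means more PKAc released from R1A so a rise in polarization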
PKA-R2B activ: PKA-R2B complex activation; activation, % at 11.4 µM; PKA-R2B holoenzyme dissociation, Cy5-IP20 fluorescence polarization; R2B truncated from residue 108, S112A mutant; 0% DMSO only, 100% 113 µM cGMP; P22694+P31323; actives 0.079% (n = 340,000);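 active = activation above a cutoff set at the mean over all compounds plus 3 SD, cut at about 18% in these data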;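 also: higher means more holoenzyme dissociation and a rise in polarization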
PAFAH1B3 inh: inhibitors of human PAFAH1B3 | Q15102 | inhibition, % at 3.39 µM | recombinant PAFAH1B3, FP-rhodamine probe, fluorescence polarization | AID 492972 | actives 0.28% (n = 340,000);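 active = inhibition above the screen-wide average of all tested compounds plus 3 SD, cut at about 25% in these data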
PAFAH2 FP inh: PAFAH2 (human) inhibition | recombinant PAFAH2, FP-rhodamine activity probe, fluorescence polarization | inhibition, % at 3.39 µM | Q99487 | AID 492956 | actives 0.99% (n = 340,000);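 active = inhibition above the mean over all tested compounds plus 3 SD, cut at about 30% in these data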;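 also: inhibitors block probe labeling of enzyme so polarization drops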
PAFAH1B2 FP inh: inhibitors of human PAFAH1B2; recombinant PAFAH1B2, FP-rhodamine activity probe, fluorescence polarization; AID 492953; actives 1.2% (n = 340,000); inhibition, % at 3.39 µM;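 active = inhibition above the mean of all tested compounds plus 3 SD, cut at about 24% in these data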
PAFAH2 FP conf: PAFAH2 (human) inhibition, confirmed; shares compounds with PAFAH2 FP inh; recombinant PAFAH2, FP-rhodamine activity probe, fluorescence polarization; inhibition, % at 3.39 µM; actives 65% (n = 2,300); AID 493030;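 active = mean inhibition over three repeats above a set limit taken from the earlier primary screen, cut at about 30% in these data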;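 also: inhibitor blocks binding of rhodamine activity probe so polarization falls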
Numbers stand for hits; - = inactive; . = no result shown. Only some compounds are listed: those with a hit (about 2.6% of all), similar ones and a draw of the others.

SMILES	pPAFAH inh	PKA-R1A act	PKA-R2B activ	PAFAH1B3 inh	PAFAH2 FP inh	PAFAH1B2 FP inh	PAFAH2 FP conf
Cc1ccc(S(=O)(=O)ON2C(=O)c3cccc4cccc(c34)C2=O)cc1	-	-	-	-	30	-	-
Cn1c(SCC(=O)c2ccc(O)c(O)c2)nnc1-c1ccccc1	.	-	-	-	-	-	.
O=C(COC(=O)/C=C/c1ccc(F)cc1)NCc1ccco1	-	-	-	-	47	-	-
CC1(C2CC2)NC(=O)N(CC(=O)N2CCN(c3ccccc3)CC2)C1=O (configuration not stated)	-	-	-	-	-	-	.
O=C(NC(=S)Nc1cc(S(=O)(=O)N2CCOCC2)ccc1O)c1ccco1	-	-	-	-	44	-	32
COc1ccc(CC(=O)OCC(=O)NNC(=O)c2ccccc2)cc1	-	-	-	-	-	-	.
O=C(COC(=O)c1ccccc1F)Nc1ccc2c(c1)OCCO2	.	-	-	-	70	-	52
O=C(Nc1ccc(F)c(Cl)c1)N1CCCCCC1	-	-	-	-	-	-	.
O=C(NNc1cc(Cl)ccc1Cl)c1cccs1	-	.	.	.	.	.	.
O=C(CCN=C1NS(=O)(=O)c2ccccc21)OCc1c(F)c(F)c(F)c(F)c1F	.	-	-	-	-	-	.
COC(=O)Cn1ncc(N(C)Cc2ccccc2)c(Cl)c1=O	-	-	-	-	-	-	.
Cc1[nH]n(-c2ccccc2)c(=O)c1C(c1ccccc1[N+](=O)[O-])C(C#N)C#N (configuration not stated)	-	-	-	-	-	-	.
CCN(CC)S(=O)(=O)c1ccc(C)c(NC(=O)COC(=O)C=C(C)C)c1	-	-	-	-	33.0	-	47.6
Cc1cccc(/C(N)=N/OC(=O)c2ccc3c(c2)OCO3)c1	-	-	-	-	42	-	36
O=c1c2sccc2[nH]c(=S)n1Cc1ccccc1	-	-	-	-	63	-	52
O=C(OCC1COc2ccccc2O1)c1ccccc1F (configuration not stated)	-	-	-	-	39	-	-
COc1ccc(C(=O)OCC(=O)NC2CCCCCC2)c(OC)c1	.	-	-	-	82	-	78
CCOc1ncccc1C(=O)OCC(=O)c1ccc(Cl)s1	-	-	-	-	44	-	-
CC1CC1C(=O)OCC(=O)Nc1cccc(S(=O)(=O)NC2=NCCCCC2)c1 (configuration not stated)	-	-	-	-	34	-	-
O=[N+]([O-])c1ccccc1S(=O)(=O)Nc1cccc(-c2ccc(N3CCCC3)nn2)c1	-	-	-	-	109	-	-
O=C(OCC(=O)N1CCc2ccccc21)C1=COCCO1	-	-	-	-	30.0	-	-
Cc1ccn(C(=O)c2ccc(NC(=O)C3CC3)cc2)n1	-	-	-	-	63	-	53
Cc1ccc(C(=O)NCCc2nnc3c(C(F)(F)F)cc(Cl)cn23)o1	-	-	-	-	-	-	.
COc1cc(/C=C/C(=O)OCC(=O)Nc2cc(S(=O)(=O)N3CCCCC3)ccc2C)ccc1O	-	-	-	-	75	-	79
O=c1c2ccccc2ncn1Cc1ccc2c(c1)OCO2	-	-	-	-	-	-	.
SMILES	pPAFAH inh	PKA-R1A act	PKA-R2B activ	PAFAH1B3 inh	PAFAH2 FP inh	PAFAH1B2 FP inh	PAFAH2 FP conf
COc1ccccc1/C=C/C(=O)Nc1cccc(S(=O)(=O)N2CCOCC2)c1	-	-	-	-	-	-	.
COc1ccc2nc(-n3c(O)c(C4=c5ccccc5=NC4=O)[nH]c3=S)sc2c1	-	-	-	-	60	-	40
CCOc1ccc(C(=O)OCC(=O)Nc2ccc3c(c2)OCCO3)cc1OC	-	-	-	-	74	-	83
COc1ccc(C(=O)N2CCN(c3ccc(NC(=O)Cc4ccccc4)cc3)CC2)cc1	-	-	-	-	-	-	.
Cc1ccccc1-n1cnc2c(sc3nc(N4CCOCC4)c4c(c32)CCCC4)c1=O	-	-	-	-	-	-	.
O=C(COC(=O)/C=C/c1cccs1)Nc1cccc(S(=O)(=O)N2CCOCC2)c1	-	-	-	-	68	-	56
CCNC(=O)NC(=O)COC(=O)c1cccc(NS(=O)(=O)/C=C/c2ccccc2)c1	-	-	-	-	-	-	.
CCOC(=O)c1ccc(N2C(=O)C3CCOc4ccccc4C32)cc1 (configuration not stated)	-	-	-	-	80	-	63
Cc1cccc(N(CC(=O)N/N=C/c2ccccc2C(=O)O)S(C)(=O)=O)c1C	-	-	-	-	-	-	.
COc1ccc(/C=C/C(=O)OCC(=O)NC2CCCC2)c(OC)c1	-	-	-	-	86.4	-	84.6
Cc1ccc(S(=O)(=O)N(C)C)cc1NC(=O)COC(=O)c1ccc2c(c1)OCCO2	-	-	-	-	64	-	64
CC1CCC2(CC1)NC(=O)N(CC(=O)N1CCN(C(=O)c3ccco3)CC1)C2=O (configuration not stated)	-	-	-	-	-	-	.
CCOc1ncccc1C(=O)OCC(=O)Nc1ccc2c(c1)OCO2	-	-	-	-	32	-	36
Cc1c(NS(=O)(=O)c2cccc(C(=O)NCc3ccccc3Cl)c2)c(=O)n(-c2ccccc2)n1C	.	-	-	-	-	-	.
N#CCSc1nnc(CNc2ccc(F)cc2)o1	-	-	-	-	-	-	.
COc1cccc(/C=C/C(=O)OCC(=O)NCCC2=CCCCC2)c1OC	-	-	-	-	65.7	-	55.4
C[C@@H]1NC(=O)c2cc([N+](=O)[O-])cc(I)c2OCC[C@@H](C(N)=O)NC(=O)[C@H](CCCCN)NC1=O	-	-	-	-	-	-	.
CC1CC1C(=O)OCC(=O)NCc1ccc(Cl)cc1Cl (configuration not stated)	-	-	-	-	62	-	53
CCC(C)Sc1cc(-c2nc3ccc(C)cn3c2NCc2ccccc2)ccc1OC (configuration not stated)	-	-	-	-	-	-	.
CCOC(=O)C1=C(C)N=c2s/c(=C\c3ccc(OCC(=O)O)cc3)c(=O)n2C1c1ccccc1OC (configuration not stated)	-	-	-	-	-	-	.
O=S(=O)(c1ccc2c(c1)CCCN2)N1CCCC2CCCCC21 (configuration not stated)	-	-	-	-	31	-	-
CCOC(=O)C(NCCOC)(NC(C)=O)C(F)(F)F (configuration not stated)	-	-	-	-	-	-	.
Cn1c(=O)c(C(=O)c2ccccc2)c(O)c2ccccc21	-	.	.	.	.	.	.
O=C(CCNS(=O)(=O)c1ccc(F)c(Cl)c1)NCc1ccccc1F	-	-	-	-	-	-	.
